{"source": "PubChem BioAssay AID1578", "about": "(Sanford-Burnham Center for Chemical Genomics, 2009)", "note": "About 3,000 (1%) of roughly 290,000 compounds were called active. Rule as the data show it: active = inhibition mostly above about 36% (no sharp cut-off); inactive = mostly below about 34%. Shown is part of a subset that was picked to be rich in actives.", "data": [{"assay": "inhibition of NOD1-driven NF-kB reporter – cell-based, luminescence, uHTS, primary screen (AID 1578);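 also: HEK-293T reporter cells stimulated with the NOD1 agonist gamma-tri-DAP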", "conditions": "NOD1-driven NF-kB luciferase reporter cells, at 4 µM, hits give high values", "values": [{"smiles": "O=C(C1COc2ccccc2O1)N1CCCC1", "note": "(stereo not given)", "inhibition": "9.4% (inactive)"}, {"smiles": "Cc1ccc(C(=O)N2CCCC(C(=O)c3ccc(Oc4ccccc4)cc3)C2)cn1", "note": "(stereo not given)", "inhibition": "61% (active)"}, {"smiles": "Cc1nc(C)n(CCNC(=O)c2ccco2)n1", "inhibition": "-15.3% (inactive)"}, {"smiles": "Cc1ccc(C(=O)O/N=C(\\N)c2ccccn2)cc1", "inhibition": "11.3% (inactive)"}, {"smiles": "CCc1nccn1S(=O)(=O)c1cc(OC)c(Cl)cc1OC", "inhibition": "-4.5% (inactive)"}, {"smiles": "O=C(Oc1cc(=O)oc2ccccc12)c1ccccc1", "inhibition": "-8.5% (inactive)"}, {"smiles": "CC1=C(C(=O)N2CCOCC2)C(c2ccc(-c3ccccc3)cc2)NC(=S)N1", "note": "(stereo not given)", "inhibition": "-25.1% (inactive)"}, {"smiles": "CC1CCc2nc3ccccc3c(C(=O)OCC(=O)N(C)C3CCS(=O)(=O)C3)c2C1", "note": "(stereo not given)", "inhibition": "-19.9% (inactive)"}, {"smiles": "CCOC(=O)c1[nH]cnc1C(=O)Nc1ccc([N+](=O)[O-])cc1", "inhibition": "-7.2% (inactive)"}, {"smiles": "COc1ccc(/C=C2\\SC(=S)N(CCC(=O)N3CCCCC3)C2=O)cc1", "inhibition": "13.7% (inactive)"}, {"smiles": "CCn1c(Cc2ccc(OC)cc2)nnc1SCc1nc2ccccc2c(=O)[nH]1", "inhibition": "-38.1% (inactive)"}, {"smiles": "COc1ccc(CCNC(=O)c2ccc3c(c2)N(Cc2ccc(C)cc2)CCS3)cc1OC", "inhibition": "8.4% (inactive)"}, {"smiles": "COc1ccccc1C(=O)Nc1ccccc1C(=O)N1C(C)CCCC1C", "note": "(stereo not given)", "inhibition": "-5% (inactive)"}, {"smiles": "Cc1ccnc(NS(=O)(=O)c2ccc(NC(=O)c3cc(=O)c4ccccc4o3)cc2)n1", "inhibition": "-0.9% (inactive)"}, {"smiles": "COc1ccc(NC(=O)CN2C(=O)NC(C)(c3ccccc3)C2=O)cc1Cl", "note": "(stereo not given)", "inhibition": "-50.5% (inactive)"}, {"smiles": "CCC(C)(C)NC(=O)C(c1ccc(OC)cc1)N(Cc1ccc(OC)cc1)C(=O)CCC(=O)Nc1cc(C)on1", "note": "(stereo not given)", "inhibition": "-11.8% (inactive)"}, {"smiles": "Cc1oc2c(c(C)cc3oc(=O)c(CC(=O)N[C@@H](CC(C)C)C(=O)O)c(C)c32)c1C", "inhibition": "-2.2% (inactive)"}, {"smiles": "Cc1ccc(C(=O)Nc2cccc(C(F)(F)F)c2)cc1Nc1ccccn1", "inhibition": "-7.5% (inactive)"}, {"smiles": "O=C(CCCCCn1c(=S)[nH]c2ccc(N3CCOCC3)cc2c1=O)NCc1ccccc1", "inhibition": "2.3% (inactive)"}, {"smiles": "CCOC(=O)N1CCN(C(=O)c2ccc(Cn3c(=S)[nH]c4cc(OCC)c(OCC)cc4c3=O)cc2)CC1", "inhibition": "19.9% (inactive)"}, {"smiles": "CC1/C(=N/O)CC(c2ccco2)NC1c1ccco1", "note": "(stereo not given)", "inhibition": "-0.7% (inactive)"}, {"smiles": "COc1cc(Br)cc(/C=C/c2ccc3cccc(O)c3n2)c1OC", "inhibition": "23% (inactive)"}, {"smiles": "CCC(C)NC(=O)CN(c1ccc(OC)cc1)S(=O)(=O)c1ccccc1", "note": "(stereo not given)", "inhibition": "-38.9% (inactive)"}, {"smiles": "CC1=CC(C)(C)Nc2ccc(OC(=O)CN3C(=O)c4ccccc4C3=O)cc21", "inhibition": "21.8% (inactive)"}, {"smiles": "Cc1ccc(NC(=O)CCn2cnc3cc(C)c(C)cc32)cc1", "inhibition": "-8.2% (inactive)"}, {"smiles": "CCc1c(C)nc2c(Br)cccc2c1SCCC#N", "inhibition": "22.1% (inactive)"}, {"smiles": "COc1ccc(-c2ccc3ccccc3n2)cc1", "inhibition": "-47% (inactive)"}, {"smiles": "N#C/C(=C(\\O)c1cc(Cl)sc1Cl)c1nc2ccccc2[nH]1", "inhibition": "64.5% (active)"}, {"smiles": "COc1ccc2[nH]c(C(=O)O)c(NS(=O)(=O)c3ccc(C)c(C)c3)c2c1", "inhibition": "-3.1% (inactive)"}, {"smiles": "COc1ccc(/C=N/NC(=O)COc2ccc(Cl)cc2Cl)cc1Cn1nc(C)cc1C", "inhibition": "-18% (inactive)"}, {"smiles": "COc1ccc(N)cc1S(=O)(=O)Nc1ccccc1Cl", "inhibition": "9.1% (inactive)"}, {"smiles": "Cc1cccc(S(=O)(=O)Nc2ccc(-c3nc4ccc(C)cc4s3)cc2)c1", "inhibition": "-35.8% (inactive)"}, {"smiles": "O=c1oc2ccccc2c(O)c1Cc1cc(Cl)c2cccnc2c1O", "inhibition": "62.6% (active)"}, {"smiles": "O=C(c1cc2ccccc2oc1=O)N(c1ccccc1)C1C=CS(=O)(=O)C1", "note": "(stereo not given)", "inhibition": "5.4% (inactive)"}, {"smiles": "Cc1c(C(=O)NCCN2C(=O)S/C(=C\\c3cccnc3)C2=O)cccc1[N+](=O)[O-]", "inhibition": "1.5% (inactive)"}, {"smiles": "C=CCn1c(SCCOc2ccc(OC)cc2)nnc1C(C)NC(=O)c1ccc(OC)cc1", "note": "(stereo not given)", "inhibition": "5.8% (inactive)"}, {"smiles": "O=C(O)C1CCCN1c1ncccc1[N+](=O)[O-]", "note": "(stereo not given)", "inhibition": "-20.8% (inactive)"}, {"smiles": "CC(C)(C)c1ccc(C(=O)OC/C(O)=C(\\C#N)c2nc3ccccc3s2)cc1", "inhibition": "92% (active)"}, {"smiles": "CCC(=O)NC(=S)Nc1ccccc1C(=O)NC1CCCCC1", "inhibition": "-10.9% (inactive)"}, {"smiles": "CCc1c(C)nc2ncnn2c1NCCc1ccc(Cl)cc1", "inhibition": "57.5% (active)"}, {"smiles": "CC(=O)c1ccc(S(=O)c2ccccc2)cc1", "note": "(stereo not given)", "inhibition": "-22.4% (inactive)"}, {"smiles": "O=C(NNc1ccc(F)cc1F)C1CCC1", "inhibition": "-1.9% (inactive)"}, {"smiles": "CCCN(CC(=O)Nc1ccc(NC(C)=O)cc1)CC(=O)Nc1ccc(F)c(F)c1F", "inhibition": "-20.3% (inactive)"}, {"smiles": "Fc1ccc(N=c2ssnc2Cl)c(F)c1", "inhibition": "-14.2% (inactive)"}, {"smiles": "Nc1cc(S(=O)(=O)c2ccc(O)c(N)c2)ccc1O", "inhibition": "-4.4% (inactive)"}, {"smiles": "Cc1ccc(C(=O)CCNc2ccc(Cl)cc2)o1", "inhibition": "-29.8% (inactive)"}, {"smiles": "Cc1ccc2cc(CCNC(=O)c3cccc([N+](=O)[O-])c3)c(=O)[nH]c2c1", "inhibition": "26.4% (inactive)"}, {"smiles": "COC(=O)c1cc(OC)c(OC)cc1NC(=O)Cc1ccccc1[N+](=O)[O-]", "inhibition": "53.2% (inactive)"}, {"smiles": "CCCCN(C(=O)CCC(=O)Nc1cc(C)on1)C(C(=O)NC1CCCC1)c1ccccc1OCC", "note": "(stereo not given)", "inhibition": "-32.8% (inactive)"}, {"smiles": "Nn1cnnc1N/N=C/c1ccc(Cl)cc1Cl", "inhibition": "-3.2% (inactive)"}, {"smiles": "COc1ccc(C(=O)NNC(=S)NC(=O)c2ccc(Br)o2)cc1OC", "inhibition": "37.6% (active)"}, {"smiles": "COc1ccc(/C=N/Nc2snc(SC)c2C#N)cc1OC", "inhibition": "-0.1% (inactive)"}, {"smiles": "O=[N+]([O-])c1ccc(/C=C/c2ccc3ccccc3n2)cc1", "inhibition": "-12.9% (inactive)"}, {"smiles": "O=C(CCN1CCCCO1)N1CCCC(N2CCN(c3ccc(F)cc3)CC2)C1", "note": "(stereo not given)", "inhibition": "-8.6% (inactive)"}, {"smiles": "O=C(COc1ccc(Cl)cc1Cl)NNC(=S)NC(=O)c1ccco1", "inhibition": "-10.8% (inactive)"}, {"smiles": "O=C(CSc1nc(-c2ccccc2)c(-c2ccccc2)[nH]1)Nc1ccc2c(c1)OCO2", "inhibition": "-5.7% (inactive)"}, {"smiles": "O=c1[nH]c(/C(Cl)=C/c2cc(Cl)ccc2O)nc2cc(Cl)ccc12", "inhibition": "81.7% (active)"}, {"smiles": "COc1cccc(NC(=O)Nc2cccn(Cc3ccccc3)c2=O)c1", "inhibition": "-11% (inactive)"}, {"smiles": "CN(C(=O)Nc1ccccc1)C1CCCc2ccccc21", "note": "(stereo not given)", "inhibition": "-3.4% (inactive)"}, {"smiles": "COc1ccc(-c2noc(C3CCCN(C(=O)c4cccc(F)c4)C3)n2)cc1", "note": "(stereo not given)", "inhibition": "-12.2% (inactive)"}, {"smiles": "CN(CCN1CCOCC1)Cc1nc(-c2cccs2)no1", "inhibition": "-22.4% (inactive)"}, {"smiles": "Cc1ccc(-n2cc(-c3ccccc3)c3c(N4CCOCC4)ncnc32)cc1", "inhibition": "20.2% (inactive)"}, {"smiles": "COc1ccc(-c2nnc3n2N=C(C)CS3)cc1", "inhibition": "8.4% (inactive)"}, {"smiles": "O=C(/C=C/c1ccco1)c1ccccc1O", "inhibition": "-22.5% (inactive)"}, {"smiles": "Cc1ccc(C(=O)NS(=O)(=O)c2ccccc2)cc1", "inhibition": "-46.6% (inactive)"}, {"smiles": "CC(=O)N1[C@H](Cc2ccccc2)C=C[C@]1(C)C(=O)NCc1ccccn1", "inhibition": "-2.7% (inactive)"}, {"smiles": "Cc1ccc2c(c1)c1c(n2CC(O)Cn2ccnc2C)C(=O)CCC1", "note": "(stereo not given)", "inhibition": "-18.6% (inactive)"}, {"smiles": "CCCCOc1ccccc1/C=N/NC(=O)CC#N", "inhibition": "-26.1% (inactive)"}, {"smiles": "C/C(=N\\NC(N)=O)c1cccc(Cl)c1", "inhibition": "29% (inactive)"}, {"smiles": "CC(=O)C1=C(C)NC(C)=C(C(C)=O)C1c1ccccc1", "inhibition": "-20.8% (inactive)"}, {"smiles": "COc1ccc([C@@H]2[C@@H]3C(=O)N(C(C)(C)C)C(=O)[C@@H]3[C@]3(Cc4ccc(Cl)cc4)C(=O)N(c4cccc(C)c4)C(=O)N23)cc1", "inhibition": "13.2% (inactive)"}, {"smiles": "Cc1ccc(CSC2=NCCN2S(=O)(=O)c2ccccc2)cc1", "inhibition": "-6% (inactive)"}, {"smiles": "CCSC1=NN2CCS(=O)(=O)N=C2S1", "inhibition": "44.5% (active)"}, {"smiles": "CCN(CC)c1ccc(/C=N/Nc2nc3ccccc3[nH]2)cc1", "inhibition": "105% (active)"}, {"smiles": "COc1ccc(-c2csc(Nc3ccc(O)cc3)n2)cc1", "inhibition": "56.7% (active)"}, {"smiles": "CCOC(=O)c1c(CN2CCOCC2)n(-c2ccccc2)c2cc(Br)c(OC)cc12", "inhibition": "30.8% (inactive)"}, {"smiles": "Clc1ccc(C2=NN(c3ccccc3)C(c3ccco3)C2)cc1", "note": "(stereo not given)", "inhibition": "-9.1% (inactive)"}, {"smiles": "Cc1ccc(OCC(=O)Nc2cccc(S(=O)(=O)NC3=NCCCCC3)c2)cc1C", "inhibition": "-93% (inactive)"}, {"smiles": "CCN(CC)S(=O)(=O)c1ccc(Cl)c(NC(=O)COC(=O)c2ccc(O)cc2)c1", "inhibition": "21.8% (inactive)"}, {"smiles": "Oc1ccc(/C=N\\Nc2nncc(-c3ccccc3)n2)cc1", "inhibition": "59.3% (active)"}, {"smiles": "CCCCN(C)CCNC(=O)c1cc2c(=O)[nH]c3ccccc3c2n1C", "inhibition": "-7.1% (inactive)"}, {"smiles": "CN(C)S(=O)(=O)c1cccc(CSc2cccc[n+]2[O-])c1", "inhibition": "-15.4% (inactive)"}, {"smiles": "CN(CCO)S(=O)(=O)c1ccc2c(c1)C(=NO)c1cc(S(=O)(=O)N(C)CCO)ccc1-2", "inhibition": "-16% (inactive)"}, {"smiles": "CC(SCC(=O)O)c1nc2ccccc2[nH]1", "note": "(stereo not given)", "inhibition": "10.8% (inactive)"}, {"smiles": "CC(NC(=O)CCl)c1ccc(Cl)c(Cl)c1", "note": "(stereo not given)", "inhibition": "93.1% (active)"}, {"smiles": "CCOC(=O)C1CCN(c2ccc(-c3cccs3)nn2)CC1", "inhibition": "-0.9% (inactive)"}, {"smiles": "COc1ccc(C(=O)C(CCCCC(CN(C)C)C(=O)c2ccc(OC)cc2)CN(C)C)cc1", "note": "(stereo not given)", "inhibition": "-6% (inactive)"}, {"smiles": "O=C(O)c1ccc(N/N=C/c2c(F)cccc2Cl)cc1", "inhibition": "26.1% (active)"}, {"smiles": "Fc1ccc2c(c1)C(c1ccncc1)=NNC(c1ccccc1)=N2", "inhibition": "16% (inactive)"}, {"smiles": "Cc1cc(C(F)(F)F)c(C#N)c(SCC(=O)Nc2nc3cc(Br)ccc3s2)n1", "inhibition": "67.4% (active)"}, {"smiles": "COc1cscc1C(N)=O", "inhibition": "6.7% (inactive)"}, {"smiles": "COc1ccc(C2c3cc(OC)c(OC)cc3CCN2C(=O)c2ccccc2)cc1OC", "note": "(stereo not given)", "inhibition": "-31.9% (inactive)"}, {"smiles": "O=C1/C(=C/c2ccccc2[N+](=O)[O-])COc2ccccc21", "inhibition": "47.1% (active)"}, {"smiles": "CC(Sc1nnc(CC(=O)Nc2ccccc2F)n1C)C(=O)Nc1nccs1", "note": "(stereo not given)", "inhibition": "-32.4% (inactive)"}, {"smiles": "O=C(NCc1ccccc1)C(=O)Nc1cccc(C(=O)O)c1", "inhibition": "39.8% (active)"}]}]}
